The source of these data is PubChem BioAssay (NCI).

Structures are written as SMILES. The panel holds about 83,000 compounds, 20% with a hit somewhere; the sample as a whole holds those more often.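 Cells were grown in 96-well plates and exposed to the test compound at a single concentration for 48 hours; results are reported as percent growth, with values below 10 considered active.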 Calls of active or inactive are those of the source.

The test system of one experiment is SNB-75 CNS. Put plainly: NCI-60 one-dose screen, 48 h (100 = growth as untreated, 0 = no growth, -100 = all killed). The settings on record: 10 µM unless noted.
Consider `COc1ccc2c(c1)c(-c1nonc1-c1cn(C)c3ccc(OC)cc13)cn2C`, for which the growth is 24% (inactive). As for `C=C1C(=O)O[C@H]2[C@H]1CC/C(COC(=O)/C=C\C(=O)NCc1ccc(Cn3c(=O)sn(-c4ccccc4)c3=O)cc1)=C\CC[C@@]1(C)O[C@@H]21`, the growth was 98% (inactive). On the same count and under the same terms, under `Cc1nn(-c2ccccc2)c(/N=C/N(C)C)c1/C=C/C(=O)c1ccc(Cl)cc1` stands 91.6% (inactive).

As for `C#CC#CC#CC#CC#CC#CC#CC#CCC1OCC(COC(=O)O[C@@H](C(=O)O[C@H]2C[C@@]3(O)[C@@H](OC(=O)c4ccccc4)[C@@H]4[C@]5(OC(C)=O)CO[C@@H]5C[C@H](O)[C@@]4(C)C(=O)[C@H](OC(C)=O)C(=C2C)C3(C)C)[C@@H](NC(=O)c2ccccc2)c2ccccc2)O1` (stereo partly specified), the growth was -25.2% (active). Regarding `COc1ccc(/C=C/C(=O)c2cc3c(N)c(C(=O)Nc4ccc(OC)cc4)sc3nc2C)cc1`, the growth is 2.43% (active). As to `N=C(N)c1ccc(-c2ccc(-c3ccc(Cl)cc3)o2)o1`, the growth was 69.8% (inactive). Consider `COc1ccc(-c2nnc(SCC(=O)Nc3ccc(/C(C)=N\O)cc3)n2-c2ccccc2)cc1OC`, for which the growth was -16.5% (active). Same read-out and setting: under `Cc1ccc(-c2nc(C#N)c(S(=O)(=O)NCCO)o2)cc1` stands 105% (inactive).

`N#CC(C#N)N=Nc1ccc(Cl)cc1Cl`: the growth is 89.3% (inactive). For `C=CCOC(=O)C1=C(C)NC(=O)NC1c1c(Cl)n(C)c2ccccc12` (stereo unspecified), the growth was 97.8% (inactive). On the same count and under the same terms, under `CCCCCCCCn1ccc2cc(NC(=O)Cn3cc(CN4CCCCCC4)nn3)ccc21` stands 87.5% (inactive); under `O=C(CN1C(=O)NC2NC(=O)NC21)N/N=C/c1ccc(Cl)cc1Cl` (stereo unspecified), 82.8% (inactive). Same read-out and setting: under `COc1cc(C2=NN(C(C)=O)C(c3ccc(N(C)C)cc3)C2)cc(OC)c1OC` (stereo unspecified) stands 96.2% (inactive). Same read-out and setting: under `COc1cccc(/C=C/C(=O)c2cc3c(N)c(C(=O)Nc4cccc(Cl)c4C)sc3nc2C)c1` stands -1.75% (active); under `CCCn1c(=S)sc2c1nc(C)n1c(Nc3ccccc3)nnc21`, 102% (inactive); under `OC(c1ccccc1)(c1ccccc1)c1ccccc1-c1ccccc1`, 94.1% (inactive).

Another experiment concerns SNB-19 CNS. The description is as above. Conditions: 10 µM unless noted.
In the case of `NC(=O)c1c(NC(=O)c2ccc(Cl)cc2)sc2c1CCC(=O)C2`, the growth was 71.1% (inactive). Consider `COc1ccc(/C(C)=C(\c2ccc(OCCN3CCCCCC3)cc2)c2ccc(OC(=O)c3ccccc3)cc2)cc1`, for which the growth is 62.8% (inactive). Take `Clc1ccc(-c2cn3ccsc3n2)c(Cl)c1Cl`: the growth is 105% (inactive). Still for that read-out and setting: under `COc1ccc(Cl)cc1Nc1nc(C(F)(F)F)ccc1C(=O)N/N=C/c1ccccc1Cl` stands 9.47% (active); under `Cc1cc(C)cc(Nc2ccc([N+](=O)[O-])c(NCCN3CCOCC3)n2)c1`, 43.9% (inactive); under `C=CCn1c(SCC(=O)Nc2ccc(C(=O)/C=C/c3cc(OC)c(OC)c(OC)c3)cc2)nnc1-c1cc(-c2ccc(OC)cc2)nc2ccccc12`, 90.3% (inactive). As to `C#CCOc1cccc(-c2ncc3cc(NC(=O)CCl)ccc3n2)c1`, the growth is 2.89% (active). Same read-out and setting: under `Cn1cc(-c2nn3cc(-c4ccccc4)nc3s2)c2ccccc21` stands 73.4% (inactive). Turning to `Cc1cc2nc3c4ccccc4n(CCN(C)C)c3nc2cc1C`, the growth is 26% (inactive). The same measure, in the same setting: under `CCC(C)Nc1ccc(NC(C)CC)cc1` (stereo unspecified) stands 101% (inactive); under `O=C(CCCCCCN1CC(=O)N2[C@@H](C3CCCCC3)c3[nH]c4ccccc4c3C[C@H]2C1=O)NO`, 74.6% (inactive); under `C(/C=C/c1ccccc1)=Nc1ccc(CCc2ccc(N=C/C=C/c3ccccc3)cc2)cc1`, 88.1% (inactive). Regarding `Cc1c2ccccc2nc2c1ccc1cccnc12`, the growth was 88.8% (inactive). On the same count and under the same terms, under `Cc1ncc(C(=O)Nc2ccc(CN3CCN(C)CC3)c(C(F)(F)F)c2)cc1C#Cc1cnc(N)c2cnccc12` stands 23.1% (inactive). For `CC(C)(C)C(=O)/C=C/c1ccc([N+](=O)[O-])cc1`, the growth is 66.9% (inactive).

Regarding `N#Cc1c(-c2ccccc2)nc2c(c(-c3ccccc3)nn2-c2ccccc2)c1-c1ccc(N2CCOCC2)cc1`, the growth is 94.5% (inactive).

On to `Cc1ccc(C)n1/C=C/n1c(C)ccc1C`, for which the growth is 98.4% (inactive).

Regarding `CN(C)Cc1ccc(C(=O)Nc2ccc3ncnc(Nc4ccc(Oc5cccc(F)c5)c(Cl)c4)c3c2)cc1`, the growth was -3.27% (active). As to `O=c1[nH]cnc2c1C(c1ccc(Br)cc1)c1sc3c(F)cccc3c1O2` (stereo unspecified), the growth was 91.8% (inactive). Turning to `CS(=O)(=O)Nc1cncc(-c2ccc3ncnc(Nc4ccc(F)c(Cl)c4)c3c2)c1`, the growth is 42.9% (inactive). In the case of `Cc1cc(N2CCN(C)CC2)nc(NCc2cc(Nc3ccnc4cc(Cl)ccc34)ccc2F)n1`, the growth was 34.3% (inactive). In the case of `COc1ccc(-c2ccc(=O)oc2C#Cc2cc(OC)c(OC)c(OC)c2)cc1O`, the growth is 10.7% (inactive). As for `COc1cc(/C=C2\C(=O)N(c3c(Cl)cccc3Cl)c3ccccc32)cc(OC)c1OCCCCCCn1c2ccccc2c(=O)c2ccccc21`, the growth is 98.4% (inactive).

Regarding `CC/C=C1/C(=O)C=C[C@@H]1C/C=C\CCCC(=O)OC`, the growth was 62.9% (inactive).

As for `COc1ccc2c(c1)c(-c1nonc1-c1cn(C)c3ccc(OC)cc13)cn2C`, the growth is 36.8% (inactive).

In the case of `C=C1C(=O)O[C@H]2[C@H]1CC/C(COC(=O)/C=C\C(=O)NCc1ccc(Cn3c(=O)sn(-c4ccccc4)c3=O)cc1)=C\CC[C@@]1(C)O[C@@H]21`, the growth was 107% (inactive). With `Cc1nn(-c2ccccc2)c(/N=C/N(C)C)c1/C=C/C(=O)c1ccc(Cl)cc1`, the growth is 100% (inactive). With `C#CC#CC#CC#CC#CC#CC#CC#CCC1OCC(COC(=O)O[C@@H](C(=O)O[C@H]2C[C@@]3(O)[C@@H](OC(=O)c4ccccc4)[C@@H]4[C@]5(OC(C)=O)CO[C@@H]5C[C@H](O)[C@@]4(C)C(=O)[C@H](OC(C)=O)C(=C2C)C3(C)C)[C@@H](NC(=O)c2ccccc2)c2ccccc2)O1` (stereo partly specified), the growth was 18.9% (inactive). Still for that read-out and setting: under `COc1ccc(/C=C/C(=O)c2cc3c(N)c(C(=O)Nc4ccc(OC)cc4)sc3nc2C)cc1` stands 16.3% (inactive); under `N=C(N)c1ccc(-c2ccc(-c3ccc(Cl)cc3)o2)o1`, -68.3% (active). In the case of `COc1ccc(-c2nnc(SCC(=O)Nc3ccc(/C(C)=N\O)cc3)n2-c2ccccc2)cc1OC`, the growth is 75.8% (inactive). Take `Cc1ccc(-c2nc(C#N)c(S(=O)(=O)NCCO)o2)cc1`: the growth was 88.3% (inactive). Take `N#CC(C#N)N=Nc1ccc(Cl)cc1Cl`: the growth is 102% (inactive).

For the molecule `C=CCOC(=O)C1=C(C)NC(=O)NC1c1c(Cl)n(C)c2ccccc12` (stereo unspecified), the growth was 94% (inactive). With `CCCCCCCCn1ccc2cc(NC(=O)Cn3cc(CN4CCCCCC4)nn3)ccc21`, the growth was 14.4% (inactive). For `O=C(CN1C(=O)NC2NC(=O)NC21)N/N=C/c1ccc(Cl)cc1Cl` (stereo unspecified), the growth was 102% (inactive). On the same count and under the same terms, under `COc1cc(C2=NN(C(C)=O)C(c3ccc(N(C)C)cc3)C2)cc(OC)c1OC` (stereo unspecified) stands 89.8% (inactive).

As for `COc1cccc(/C=C/C(=O)c2cc3c(N)c(C(=O)Nc4cccc(Cl)c4C)sc3nc2C)c1`, the growth was -35.7% (active). Take `CCCn1c(=S)sc2c1nc(C)n1c(Nc3ccccc3)nnc21`: the growth is 70.8% (inactive). Regarding `OC(c1ccccc1)(c1ccccc1)c1ccccc1-c1ccccc1`, the growth is 94% (inactive).
